Assay outcomes from PubChem.
In the library only some 9.3% were active in any assay of this set; here they are far more common.
ELG1 repair inh – ELG1-dependent DNA repair inhibition; HEK293T ELG1-luciferase reporter, luminescence, 16 h; DNA damage induced by 5-fluorouridine; Potency, µM (top dose mostly 46.1 µM), for the others: top-dose activity change, negative = inhibition, actives largely listed as inhibitors; hit rate 2.3% among 330,000; AID 504467; also: % is scaled to controls: 0 for no effect and ±100 for the full control effect; nearly all actives have a fitted effect of over 55% in size
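Cells (2,000 per well) received 5-fluorouridine plus test compound or DMSO and were incubated 16 hr at 37 °C, 5% CO2. Luciferase activity was read by luminescence 30 min after ONE-Glo addition; signal suppression marked inhibition of damage-induced ELG1 function.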
SMN2 splice up – SMN2 splice variant enhancement; HEK293 SMN2-luciferase splicing reporter, luminescence, 30-36 h; Potency, µM (series often up to 46.1 µM), without a hit: at the top dose activity change, positive = activation, hits mostly activators; hit rate 2.8% among 210,000; AID 1458; also: % of control where 0% means no effect; nearly all actives have a fitted effect of over 55% in size
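qHTS luciferase splicing reporter: luminescence rises when SMN2 exon 7 is included in transfected HEK293 cells. Compound exposure lasted 30-36 h at 37C, with 4.5 mM final sodium butyrate as control, followed by a ONE-Glo read.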
ELG1 genotoxic – genotoxicity induction in ELG1-luciferase HEK293T cells | hit rate 1.3% among 330,000 | AID 504466 | HEK293T ELG1-luciferase reporter, luminescence, 16 h | Potency, µM (top dose mostly 46 µM), for the others: at the top dose activity change, positive = activation, usual class: activators; also: % of control where 0% means no effect; nearly all actives have a fitted effect of over 60% in size
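Step 1: seed 2,000 HEK293T ELG1-luciferase cells per well. Step 2: add compound or DMSO, incubate 16 hr at 37 °C. Step 3: ONE-Glo, 30 min at room temperature, read luminescence.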
Rab9 promoter act – activates the Rab9 promoter | Potency, µM (doses to about 9.22 µM), inactives show at the top dose activation, negative = inhibition, hits mostly activators | Huh7 Rab9 promoter-luciferase reporter, luminescence, 24 h | AID 485297 | hit rate 2.8% among 320,000; also: % of control where 0% means no effect; nearly all actives have a fitted effect of over 60% in size
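Using Huh7 cells stably transfected with Rab9 promoter–luciferase, compounds were incubated 24 h at 37 °C, 5% CO2; luciferase luminescence was read 10 min after reagent addition.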
NPC1 prom act – activates the NPC1 promoter; hit rate 2.4% among 320,000; Potency, µM (titrated, usually from 9.22 µM), without a hit: at the top dose activation, actives largely listed as activators; AID 485313; Huh7 NPC1 promoter luciferase reporter, 24 h; also: % of control where 0% means no effect; nearly all actives have a fitted effect of over 60% in size
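Luminescence from an NPC1 promoter-driven luciferase reporter in stably transfected Huh7 cells was measured after 24 h compound treatment at 37 °C, followed by 10 min ambient incubation with luciferase detection reagent.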
FLuc modulator – firefly luciferase modulation, counter-screen for miR-21 project. AID 588342. hit rate 6.9% among 360,000. purified FLuc, Km substrates, luminescence inhibition. Potency, µM (series often up to 57.5 µM), for the others: at the highest dose activity change, negative = inhibition, most hits filed as inhibitors. P08659;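 also: plate controls were vehicle for no effect and reference inhibitor for full effect; nearly all actives have a fitted effect of over 55% in size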
Target sequence (P08659 whole entry, looked up): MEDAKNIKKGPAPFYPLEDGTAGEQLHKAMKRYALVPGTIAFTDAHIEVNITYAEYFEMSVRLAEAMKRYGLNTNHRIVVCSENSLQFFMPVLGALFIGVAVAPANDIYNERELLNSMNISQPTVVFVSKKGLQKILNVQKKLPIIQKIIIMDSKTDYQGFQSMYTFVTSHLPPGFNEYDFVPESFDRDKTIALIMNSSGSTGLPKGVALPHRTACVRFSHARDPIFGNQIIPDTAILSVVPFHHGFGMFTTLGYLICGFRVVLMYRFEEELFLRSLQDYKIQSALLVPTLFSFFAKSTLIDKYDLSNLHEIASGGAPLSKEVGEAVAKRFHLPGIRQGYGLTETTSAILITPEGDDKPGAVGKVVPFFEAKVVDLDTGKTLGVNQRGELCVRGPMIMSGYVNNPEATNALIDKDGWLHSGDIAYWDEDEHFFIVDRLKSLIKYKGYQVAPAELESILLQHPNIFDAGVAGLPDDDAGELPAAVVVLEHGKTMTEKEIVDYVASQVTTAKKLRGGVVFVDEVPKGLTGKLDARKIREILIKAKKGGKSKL
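Purified P. pyralis luciferase (10nM final) with 10uM D-luciferin and 10uM ATP (Km levels) in 50mM Tris acetate pH 7.5, 10mM Mg acetate, 0.01% Tween-20, 0.05% BSA; qHTS 6-point titration, ~60 µM downward; luminescence read.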
Numbers without * were called inactive; ? = inconclusive; nt = no result given; [ ] = dose if it differs, or a comment. Calls follow the shape of the dose curve; as a rule, active = well fitted curve in the direction sought with a large enough effect; inconclusive = small, poorly fitted or top-dose-only effect, or another doubt; inactive = no such curve, though single readings can be large; an effect the other way counts as inactive or inconclusive. Potency is read from the fitted curve at half-maximal effect.

SMILES	ELG1 repair inh	SMN2 splice up	ELG1 genotoxic	Rab9 promoter act	NPC1 prom act	FLuc modulator
O=C(Nc1ccc(Cl)c(S(=O)(=O)N2CCOCC2)c1)c1ccc(OCC2CCCO2)cc1 (stereo unspecified)	2.9µM*	-58%	-20%	-44%	-34%	-18%
O=C(NCc1cccc(F)c1)c1ccc(-n2cnc3cccnc32)cc1	nt	nt	nt	nt	nt	-6%
C[C@H](CO)N1C[C@H](C)[C@@H](CN(C)Cc2ccc(C(=O)O)cc2)Oc2c(cccc2N(C)C)C1=O	17%	nt	0%	nt	nt	nt
COc1ccc(/C=N\NS(=O)(=O)c2ccc(C)cc2)cc1COc1ccccc1[N+](=O)[O-]	16µM*	-54%	-5%	1%	-7%	2%
O=C(Cn1cnc2ccccc2c1=O)NCCCN1CCCC1=O	20%	nt	-4%	0%	2%	3%
CC(CC(=O)NCc1ccc(Cl)cc1)CC1=NS(=O)(=O)c2ccccc2N1 (stereo unspecified)	nt	nt	nt	nt	nt	-10%
O=[N+]([O-])c1cccc(-c2noc(-c3ccco3)n2)c1	?	nt	?	2.5µM*	3.5µM*	9.5µM*
COc1ccc(-c2nc3ccccn3c2CN2CCN(c3ccccc3F)CC2)cc1	?	5%	-5%	2%	1%	17µM*
CCOC(=O)Cc1csc(NC(=O)Cc2ccc(Cl)cc2)n1	?	nt	-9%	-3%	1%	-24%
Cc1cccc(OCCCn2c(CO)nc3ccccc32)c1	?	nt	5%	?	21%	13µM*
CCOC(=O)c1ccccc1NC(=O)c1cccc2c1C(=O)N(C1CCN(C(=O)OCC)CC1)C2	18µM*	-63%	-11%	-2%	-1%	-1%
COC(=O)C1=NNC(C(=O)c2ccco2)C1c1ccc(OC)cc1 (stereo unspecified)	-13%	-3%	0%	-10%	-2%	-8%
Fc1ccc(-c2nnc(Cc3nnc(-c4ccc(F)cc4)o3)o2)cc1	-15%	-5%	-1%	0%	-2%	-1%
COc1cc(C(=O)NCc2ccccc2)ccc1OC(F)F	6%	nt	-4%	-5%	6%	-5%
CCOC(CCn1c(SCC(=O)Nc2cc(C)on2)nc2ccccc2c1=O)OCC	21µM*	11%	-4%	-6%	-2%	-2%
O=C(Nc1cccc(Cl)c1)c1c(NC(=O)C(F)(F)F)sc2c1CCCC2	nt	-22%	nt	nt	nt	17µM*
CN(CC(=O)Nc1ccccc1Br)C(=O)CNC(=O)c1ccc(Oc2ccccc2)cc1	15%	nt	0%	2%	18%	15µM*
COC(=O)/C=C1/S/C(=N/N=C/c2ccco2)NC1=O	-4%	nt	2%	2%	-1%	?
Nc1ccc(S(=O)(=O)O)cn1	-3%	-5%	0%	-1%	-2%	1%
CCOc1ccc(CCNC(=O)CSc2ncn[nH]2)cc1OCC	5%	nt	5%	-1%	-5%	0%
O=C1CCCC/C1=C/Nc1ccc(C(=O)O)cc1	?	-27%	10%	?	25%	12µM*
CCc1ccc2occ(CC(=O)Nc3c(C(=O)Nc4ccc(OC)cc4)oc4ccccc34)c2c1	nt	-4%	nt	nt	nt	-1%
S=c1nc(NCCc2ccccc2Cl)c2ccccc2[nH]1	?	nt	9%	3.5µM*	3.2µM*	-10%
CCCOc1ccc(N2C(=O)CC(N3CCN(c4ccc([N+](=O)[O-])cc4)CC3)C2=O)cc1 (stereo unspecified)	2.1µM*	nt	-7%	-2%	-7%	-2%
CCOC(=O)c1cccc(-c2c(-c3ccccc3)ncc3cc(OC)c(OC)cc23)c1	?	nt	4%	-1%	?	?
SMILES	ELG1 repair inh	SMN2 splice up	ELG1 genotoxic	Rab9 promoter act	NPC1 prom act	FLuc modulator
CCOc1ccc(S(=O)(=O)N2CCOCC2)cc1NC(=O)Cc1c(F)cccc1Cl	-9%	nt	3%	-1%	-4%	-2%
CC(C)=C[C@H]1[C@@H](COC(=O)c2ccccc2Cl)C1(C)C	nt	-7%[9.22 µM]	nt	nt	nt	nt
CC1CCc2sc(C(=O)NNC(=O)c3ccncc3)cc2C1 (stereo unspecified)	?	nt	16%	2%	-4%	?
C=CCn1c(=O)[nH]c2cc(C(=O)N3CCN(c4cccc(Cl)c4)CC3)ccc2c1=O	?	-44%	-9%	-10%	0%	3%
COc1ccccc1-c1nc(-c2ccc(Br)o2)no1	?	?	?	0.89µM*	3.5µM*	1.9µM*
COc1cc2[nH]c(=O)n(CCC(=O)N3CCc4ccccc4C3)c(=O)c2cc1OC	-4%	-1%	3%	3%	0%	0%
C/C(=N/N1CCN(c2ccccn2)CC1)c1cccc([N+](=O)[O-])c1	1%	-13%[1.84 µM]	0%	2%	7%	-8%
Cc1cccn2c(=O)c3cc(C(=O)NCc4ccco4)c(=N)n(CCc4ccccc4)c3nc12	0%	nt	4%	0%	1%	-6%
CC(C)(C)C(=O)/C=C/c1ccc(Oc2ccccc2)cc1	?	nt	?	6.3µM*	?	6µM*
CC(=O)N1N=C(c2cccnc2)OC1c1ccc(C(C)C)cc1 (stereo unspecified)	24%	10%	10%	-8%	-2%	?
CCOc1ccc(N/C=C/C(=O)c2ccccc2)c([N+](=O)[O-])c1	?	0.56µM*	?	0.1µM*	0.1µM*	0.12µM*
c1ccc(-c2cc(-c3ccccc3)on2)cc1	?	nt	5.8µM*	1.4µM*	1.4µM*	0.76µM*
CN(C)CCNC(=O)/C=C/c1cn(-c2ccccc2)nc1-c1cc2ccccc2oc1=O	-12%	-5%	0%	-3%	-2%	-2%
C/C(=N\Nc1cccc(Cl)c1)C1(C)N(O)C(C)(C)C(c2ccco2)=[N+]1[O-] (stereo unspecified)	16%	nt	-3%	-1%	-4%	0%
COc1cc2[nH]c(=O)n(CCC(=O)N3CCN(c4cc(Cl)ccc4C)CC3)c(=O)c2cc1OC	8.2µM*	-26%	-3%	-2%	-5%	1%
Cc1cc(NC(=O)c2ccco2)sc1C	?	nt	?	2µM*	2µM*	5.4µM*
COC(=O)c1nn(-c2ccc(-c3ccccc3)cc2)cc1O	?	?	13%	?	?	0.34µM*
CCOC(=O)C1CCCN(C(=O)c2ccc3nc(-c4ccccc4)c(-c4ccccc4)nc3c2)C1 (stereo unspecified)	-15%	nt	-10%	8%	19%	3%
O=c1c2cnn(-c3ccccc3)c2nc(-c2cccs2)n1-c1cccc(Cl)c1	15µM*	-47%	-3%	-1%	0%	-11%
